Results taken from PubChem BioAssay AID1159580 (chemical genetic matrix, 2015).
About 2,000 (36%) of roughly 5,500 compounds were called active. Not shown: some 18% with an inconclusive outcome. No stated cut-off is given here; in the data, active means normalized growth mostly below about 0.91 (no sharp cut-off); inconclusive means no clear call, values can overlap the other calls; inactive means mostly above about 0.92. Some of the results follow.

Experiment: chemical genetic growth profiling, strain panel (AID 1159580);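 further: tested at 20 µM; growth read once vehicle control cultures reached saturation at 30 °C; 1 = growth at the plate median or of vehicle wells; lower values mean less growth of the strain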
Conditions: growth OD

Measured: normalized growth

CCCCOc1ccc(C(=O)CCC(=O)O)cc1
inactive: S. cerevisiae deletion strains, locus YAL013W, strain DEP1, active compounds read low 0.977 | S. cerevisiae deletion strains, locus YCL061C, strain MRC1, active compounds read low 0.936 | S. cerevisiae deletion strains, locus YDL134C, strain PPH21, active compounds read low 1.04 | S. cerevisiae deletion strains, locus YDR150W, strain NUM1, active compounds read low 0.934 | S. cerevisiae deletion strains, locus YEL061C, strain CIN8, active compounds read low 1 | S. cerevisiae deletion strains, locus YGR078C, strain PAC10, active compounds read low 0.939 | S. cerevisiae deletion strains, locus YHR030C, strain SLT2, active compounds read low 0.997 | S. cerevisiae deletion strains, locus YHR087W, strain rtc3, active compounds read low 0.982 | S. cerevisiae deletion strains, locus YJR075W, strain HOC1, active compounds read low 0.931 | S. cerevisiae deletion strains, locus YKL190W, strain CNB1, active compounds read low 1.02 | S. cerevisiae deletion strains, locus YLR039C, strain RIC1, active compounds read low 0.945 | S. cerevisiae deletion strains, locus YLR058C, strain SHM2 (second series), active compounds read low 1.01 | S. cerevisiae deletion strains, locus YLR085C, strain ARP6, active compounds read low 0.985 | S. cerevisiae deletion strains, locus YLR262C, strain YPT6, active compounds read low 0.946 | S. cerevisiae deletion strains, locus YML094W, strain GIM5, active compounds read low 1.01 | S. cerevisiae deletion strains, locus YMR219W, strain ESC1, active compounds read low 0.983 | S. cerevisiae deletion strains, locus YMR263W, strain SAP30, active compounds read low 0.969 | S. cerevisiae deletion strains, locus YNL298W, strain CLA4 (second series), active compounds read low 1.01 | S. cerevisiae deletion strains, locus YNL322C, strain KRE1, active compounds read low 1.01 | S. cerevisiae deletion strains, locus YNR030W, strain Alg12, active compounds read low 0.982 | S. cerevisiae deletion strains, locus YOL006C, strain TOP1, active compounds read low 1.05 | S. cerevisiae deletion strains, locus YPL055C, strain LGE1, active compounds read low 0.909 | S. cerevisiae deletion strains, locus YPL241C, strain CIN2, active compounds read low 1.01 | S. cerevisiae deletion strains, locus YPR135W, strain CTF4, active compounds read low 1.03 | S. cerevisiae strains, strain wild type, active compounds read low 1.03
active: S. cerevisiae deletion strains, locus YBR229C, strain ROT2, active compounds read low 0.915 | S. cerevisiae deletion strains, locus YDL101C, strain DUN1, active compounds read low 0.886 | S. cerevisiae deletion strains, locus YJR043C, strain POL32, active compounds read low 0.879 | S. cerevisiae deletion strains, locus YNL153C, strain GIM3, active compounds read low 0.904
